# Values joined by “and” are separate entries in the source; they are usually repeats but may differ in a detail not shown here. Equal values may be shown once. Results filed as inconclusive are left out. Active and inactive are the calls of the source. The call rests on the fitted dose curve; in most records, active means well fitted curve in the direction sought with a large enough effect; inconclusive means small, poorly fitted or top-dose-only effect, or another doubt; inactive means no such curve, though single readings can be large; an effect the other way counts as inactive or inconclusive.
# Target: Cellular tumor antigen p53 (Homo sapiens) (UniProt P04637)
# Sequence (P04637 whole entry, looked up): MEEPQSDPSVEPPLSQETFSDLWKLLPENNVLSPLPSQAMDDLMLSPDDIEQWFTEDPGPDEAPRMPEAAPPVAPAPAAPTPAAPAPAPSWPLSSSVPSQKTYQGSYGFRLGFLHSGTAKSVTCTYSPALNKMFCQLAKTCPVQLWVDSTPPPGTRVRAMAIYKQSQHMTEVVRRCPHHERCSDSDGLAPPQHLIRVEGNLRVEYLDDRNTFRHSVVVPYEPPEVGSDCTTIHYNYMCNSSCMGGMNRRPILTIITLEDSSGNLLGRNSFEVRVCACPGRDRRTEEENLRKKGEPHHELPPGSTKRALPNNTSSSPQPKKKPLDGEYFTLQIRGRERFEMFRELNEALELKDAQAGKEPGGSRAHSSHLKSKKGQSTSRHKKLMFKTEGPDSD
# Experiment: Primary qHTS for small molecule compounds that upregulate eGFP-tagged delta133p53alpha (in N-terminal) cells. (AID 2060322); further: nearly all actives have a fitted effect of over 75% in size;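 on activation: 0% = DMSO vehicle and 100% = reference activator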
# Settings: NCI-H358 eGFP-delta133p53alpha fluorescence, 24 h; activation: hits give high values
# In short: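 NCI-H358 cells pre-induced 24 h with 10 ng/ml doxycycline to express N-terminal eGFP-delta133p53alpha, then dosed 24 h at 37C without doxycycline; fixed, Hoechst-stained, GFP intensity by laser scanning cytometry, normalized to DMSO (0%) and 57.5 uM 5-azacytidine (100%).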
# Potency means the concentration at half of the fitted maximal effect.
Structure (SMILES),activation,Potency
CC(=O)O[C@H]1C[C@@H]2CC[C@@H]3[C@H](CC[C@@]4(C)[C@H]3C[C@H]([N+]3(C)CCCCC3)[C@@H]4OC(C)=O)[C@@]2(C)C[C@@H]1[N+]1(C)CCCCC1,-16.6% (inactive),
C[C@H](O)C(=O)C1=Nc2c(nc(N)[nH]c2=O)NC1,-8.4% (inactive),
[Li+],-7.03% (inactive),
CCCCCN(CCCCC)C(=O)C(CCC(=O)O)NC(=O)c1ccc(Cl)c(Cl)c1 (stereo not given),13% (inactive) and -3% (inactive),
CC1(C)CCC(NC(=O)[C@@H](N)CCC(=O)O)CC1,-8.15% (inactive),
NC(N)=NC(=O)Cc1c(Cl)cccc1Cl,-18.6% (inactive) and -5.21% (inactive),
CC(CCc1ccc(O)cc1)NCCc1ccc(O)c(O)c1 (stereo not given),23.7% (inactive) and -15.1% (inactive) and -3.75% (inactive),
CC(=O)c1ccc2c(c1)N(CCCN(C)C)c1ccccc1S2,3.95% (inactive) and -33.1% (inactive),
Cc1ccc(S(=O)(=O)/C=C/C#N)cc1,,30.1 µM (active)
N[C@@H](CCC(=O)N[C@H](CSN=O)C(=O)NCC(=O)O)C(=O)O,-28.5% (inactive),
CCCCCCCC/C=C\CCCCCCCC(=O)NCCO,-9.12% (inactive),
CC[C@H](NC(=O)c1c(C)c(-c2ccccc2)nc2ccccc12)c1ccccc1,-16.3% (inactive),
CC(N)(Cc1ccc(O)cc1)C(=O)O (stereo not given),-18.1% (inactive),
CCOC(=O)[C@H](CCc1ccccc1)N[C@@H](C)C(=O)N1[C@H](C(=O)O)C[C@H]2CCCC[C@@H]21,-16.3% (inactive),
Nc1ccc(N2C(=O)c3ccccc3C2=O)c(Cl)c1,-1.82% (inactive),
CCNC(=O)N1CCN(CCCC(c2ccc(F)cc2)c2ccc(F)cc2)CC1,-22% (inactive) and -43.5% (inactive),
CN1C2CC(OC(=O)[C@H](CO)c3ccccc3)CC1C1OC12 (stereo not given in full),-3.28% (inactive),
O=C1NC(=O)[C@@]2(CCOc3ccc(F)cc32)N1,-3.95% (inactive) and 3.53% (inactive),
CCCC(CCC)C(=O)OC1CC2CCC(C1)[N+]2(C)C (stereo not given),-17.7% (inactive),
NC(=O)CNCCC(c1ccccc1)c1ccccc1,-18.2% (inactive),

Structure (SMILES),activation,Potency
OCC1O[C@H](O)C(Cl)C(O)C1O (stereo not given in full),-8.54% (inactive),
CC(=O)SC1CC2=CC(=O)CC[C@]2(C)C2CC[C@@]3(C)C(CC[C@@]34CCC(=O)O4)C12 (stereo not given in full),-47.2% (inactive),
O=C(CCCCCN1CCN(c2ccccc2-c2ccccc2)CC1)NC1CCCc2ccccc21 (stereo not given),-20.9% (inactive),
CCN(CC)CCOCCOC(=O)C1(c2ccccc2)CCCC1,-17.5% (inactive) and -6.79% (inactive),
COCCOc1cc2nc[nH]c(=O)c2cc1OCCOC,-30.8% (inactive),
CC(C)NC[C@H](O)COc1ccc(CC(N)=O)cc1,-18.8% (inactive),
CCCN(CCC)CCc1cccc2c1CC(=O)N2,6.69% (inactive) and 9.01% (inactive),
CC(C)CC(NP(=O)(O)O[C@@H]1O[C@@H](C)[C@H](O)[C@@H](O)[C@H]1O)C(=O)NC(Cc1c[nH]c2ccccc12)C(=O)O (stereo not given in full),-14.9% (inactive),
O=C1NC(=O)c2c1c(-c1ccccc1)cc1[nH]c3ccc(O)cc3c21,-2.02% (inactive),
O=C(O)CC[C@@H](C(=O)O)N1C(=O)c2ccccc2C1=O,-14.6% (inactive),
CCCCCCCCCCCCCCC[C@H](O)[C@H](N)CO,14.1% (inactive),
CN(C)c1nc(N)c(C(=O)N=C(N)N)nc1Cl,-52.6% (inactive),
CC(C)C(=O)c1c(C(C)C)nn2ccccc12,-13.4% (inactive) and -31.4% (inactive),
N[C@@H](Cc1ccc(F)cc1)C(=O)O,-38.4% (inactive),
NCC(O)(CS(=O)(=O)O)c1ccc(Cl)cc1 (stereo not given),-28.8% (inactive),
COCc1nc2c([nH]1)c(=O)n(C)c(=O)n2CC(C)C,12.4% (inactive),
Cc1nc(N=Nc2ccc(S(=O)(=O)O)cc2S(=O)(=O)O)c(COP(=O)(O)O)c(C=O)c1O,-9.78% (inactive),
Nc1ncnc2c1ncn2C1CCCO1 (stereo not given),9.27% (inactive),
C=C1C[C@@]23CC[C@H]4[C@@](C)(CCC[C@@]4(C)C(=O)OC4OC(CO)C(O)C(O)C4O)[C@@H]2CC[C@]1(OC1OC(CO)C(O)C(O)C1OC1OC(CO)C(O)C(O)C1O)C3 (stereo not given in full),-5.25% (inactive),
CN1CCc2cc(Cl)c(O)cc2[C@@H](c2ccccc2)C1,-19.2% (inactive),

# Target: Cellular tumor antigen p53 (Homo sapiens) (UniProt P04637)
# Experiment: Primary qHTS for small molecule compounds that upregulate eGFP-tagged delta133p53alpha (in C-terminal) cells. (AID 2060324)
# Settings: NCI-H358 delta133p53alpha-eGFP (C-terminal tag), GFP fluorescence imaging, 24 h; series mostly up to 57.5 µM
# In short: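 NCI-H358 cells pre-induced 24 h with 100 ng/ml doxycycline to express delta133p53alpha-eGFP, then dosed in doxycycline-free medium for 24 h at 37C. Fixed, Hoechst-stained; GFP intensity by laser scanning cytometry, normalized to DMSO wells.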
row,Structure (SMILES),Potency
1,CC(=O)O[C@H]1C[C@@H]2CC[C@@H]3[C@H](CC[C@@]4(C)[C@H]3C[C@H]([N+]3(C)CCCCC3)[C@@H]4OC(C)=O)[C@@]2(C)C[C@@H]1[N+]1(C)CCCCC1,inactive
2,C[C@H](O)C(=O)C1=Nc2c(nc(N)[nH]c2=O)NC1,inactive
3,[Li+],inactive
4,CCCCCN(CCCCC)C(=O)C(CCC(=O)O)NC(=O)c1ccc(Cl)c(Cl)c1 (stereo not given),inactive
5,CC1(C)CCC(NC(=O)[C@@H](N)CCC(=O)O)CC1,inactive
6,NC(N)=NC(=O)Cc1c(Cl)cccc1Cl,inactive
7,CC(CCc1ccc(O)cc1)NCCc1ccc(O)c(O)c1 (stereo not given),inactive
8,CC(=O)c1ccc2c(c1)N(CCCN(C)C)c1ccccc1S2,inactive
9,Cc1ccc(S(=O)(=O)/C=C/C#N)cc1,30.1 µM (active)
10,N[C@@H](CCC(=O)N[C@H](CSN=O)C(=O)NCC(=O)O)C(=O)O,inactive
11,CCCCCCCC/C=C\CCCCCCCC(=O)NCCO,inactive
12,CC[C@H](NC(=O)c1c(C)c(-c2ccccc2)nc2ccccc12)c1ccccc1,inactive
13,CC(N)(Cc1ccc(O)cc1)C(=O)O (stereo not given),inactive
14,CCOC(=O)[C@H](CCc1ccccc1)N[C@@H](C)C(=O)N1[C@H](C(=O)O)C[C@H]2CCCC[C@@H]21,inactive
15,Nc1ccc(N2C(=O)c3ccccc3C2=O)c(Cl)c1,inactive
16,CCNC(=O)N1CCN(CCCC(c2ccc(F)cc2)c2ccc(F)cc2)CC1,inactive
17,CN1C2CC(OC(=O)[C@H](CO)c3ccccc3)CC1C1OC12 (stereo not given in full),inactive
18,O=C1NC(=O)[C@@]2(CCOc3ccc(F)cc32)N1,inactive
19,CCCC(CCC)C(=O)OC1CC2CCC(C1)[N+]2(C)C (stereo not given),inactive
20,NC(=O)CNCCC(c1ccccc1)c1ccccc1,inactive

row,Structure (SMILES),Potency
1,OCC1O[C@H](O)C(Cl)C(O)C1O (stereo not given in full),inactive
2,CC(=O)SC1CC2=CC(=O)CC[C@]2(C)C2CC[C@@]3(C)C(CC[C@@]34CCC(=O)O4)C12 (stereo not given in full),inactive
3,O=C(CCCCCN1CCN(c2ccccc2-c2ccccc2)CC1)NC1CCCc2ccccc21 (stereo not given),inactive
4,CCN(CC)CCOCCOC(=O)C1(c2ccccc2)CCCC1,inactive
5,COCCOc1cc2nc[nH]c(=O)c2cc1OCCOC,inactive
6,CC(C)NC[C@H](O)COc1ccc(CC(N)=O)cc1,inactive
7,CCCN(CCC)CCc1cccc2c1CC(=O)N2,inactive
8,CC(C)CC(NP(=O)(O)O[C@@H]1O[C@@H](C)[C@H](O)[C@@H](O)[C@H]1O)C(=O)NC(Cc1c[nH]c2ccccc12)C(=O)O (stereo not given in full),inactive
9,O=C1NC(=O)c2c1c(-c1ccccc1)cc1[nH]c3ccc(O)cc3c21,26.9 µM (active)
10,O=C(O)CC[C@@H](C(=O)O)N1C(=O)c2ccccc2C1=O,inactive
11,CCCCCCCCCCCCCCC[C@H](O)[C@H](N)CO,inactive
12,CN(C)c1nc(N)c(C(=O)N=C(N)N)nc1Cl,inactive
13,CC(C)C(=O)c1c(C(C)C)nn2ccccc12,inactive
14,N[C@@H](Cc1ccc(F)cc1)C(=O)O,inactive
15,NCC(O)(CS(=O)(=O)O)c1ccc(Cl)cc1 (stereo not given),inactive
16,COCc1nc2c([nH]1)c(=O)n(C)c(=O)n2CC(C)C,inactive
17,Cc1nc(N=Nc2ccc(S(=O)(=O)O)cc2S(=O)(=O)O)c(COP(=O)(O)O)c(C=O)c1O,inactive
18,Nc1ncnc2c1ncn2C1CCCO1 (stereo not given),inactive
19,C=C1C[C@@]23CC[C@H]4[C@@](C)(CCC[C@@]4(C)C(=O)OC4OC(CO)C(O)C(O)C4O)[C@@H]2CC[C@]1(OC1OC(CO)C(O)C(O)C1OC1OC(CO)C(O)C(O)C1O)C3 (stereo not given in full),inactive
20,CN1CCc2cc(Cl)c(O)cc2[C@@H](c2ccccc2)C1,inactive

# — PubChem BioAssay (NCATS)
